The values that follow come from PubChem BioAssay AID2018 (Sanford-Burnham Center for Chemical Genomics, 2009).

About 600 (50%) of roughly 1,200 compounds were called active. So high a share suggests a set chosen from earlier hits. Some of the results follow. Potency and affinity values are given separately. A number with no mark means an inactive call. Rule as the data show it: active = inhibition above about 42%; inactive = the rest.

The target of this experiment is SUMO-conjugating enzyme UBC9 (Homo sapiens) (UniProt P63279). Put plainly: blockers of UBC9-mediated SUMO conjugation – biochemical, AlphaScreen, SUMOylation inhibitor project, confirmation (AID 2018). The following applies: AlphaScreen in vitro SUMOylation assay; at 35 µM; hits give high values.
Sequence of SUMO-conjugating enzyme UBC9 (Homo sapiens) (P63279 whole entry, looked up): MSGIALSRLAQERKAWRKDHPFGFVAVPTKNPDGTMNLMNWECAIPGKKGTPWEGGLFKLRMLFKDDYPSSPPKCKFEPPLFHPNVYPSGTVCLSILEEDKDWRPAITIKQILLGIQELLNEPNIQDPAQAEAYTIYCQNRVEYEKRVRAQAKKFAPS
Take `O=C(O)CC1OCC=C2CN3CCC45C6=CC(=O)C(=O)C([N+](=O)[O-])=C6NC4C1C2CC35` (centres undefined): the inhibition (commonly the drop in the measured response relative to a control, in per cent) was 102% (active).
The same measure for `O=C(c1cccn2c(=O)c3ccc(Cl)cc3nc12)N1CCC2(CC1)OCCO2`: 20.5%.
The same measure for `Cc1cc(/C=C2\C(=O)NC(=O)N(Cc3ccccc3)C2=O)c(C)n1-c1ccc(Cl)c(C(=O)O)c1`: 102% (active); for `CCCCn1c(N)c(C(=O)OCC2CCCO2)c2nc3ccccc3nc21` (centres undefined): 25.4%; for `CCOCCCn1c(N)c(C(=O)Nc2sc3c(c2C(=O)OC)CCCC3)c2nc3ccccc3nc21`: 47% (active).
Under `CCCNC(=O)c1c(N)n(Cc2ccc3c(c2)OCO3)c2nc3ccccc3nc12` stands 13.5%.
Turning to `COc1cc(Cn2c(N)c(C(=O)NCc3ccco3)c3nc4ccccc4nc32)cc(OC)c1OC`, the inhibition was 50.8% (active).
The same measure for `CCC(C)NC(=O)c1c(N)n(Cc2ccc3c(c2)OCO3)c2nc3ccccc3nc12` (centres undefined): 11%; for `COc1ccc(Cn2c(N)c(C(=O)NCc3ccco3)c3nc4ccccc4nc32)cc1`: -14.9%.
Under `CN1CCN(c2ccc(S(C)(=O)=O)cc2[N+](=O)[O-])CC1` stands -12.2%; under `Nc1c(C(=O)NC2CCCC2)c2nc3ccccc3nc2n1CC1CCCO1` (centres undefined), 100% (active); under `Cc1[nH]n(-c2ccccc2)c(=O)c1C(c1ccc([N+](=O)[O-])cc1)c1c(C)[nH]n(-c2ccccc2)c1=O`, 102% (active).
Under `CCCCNC(=O)c1c(N)n(CCCOC)c2nc3ccccc3nc12` stands 102% (active); under `CCN(CC)c1ccc([N+](=O)[O-])c2cccnc12`, 33.7%.
For the compound `CCCCn1c(NS(=O)(=O)c2ccccc2)c(C(=O)OCC)c2nc3ccccc3nc21`, the inhibition was 101% (active).
The same measure for `CCC(C)NC(=O)c1c(N)n(CCCOC)c2nc3ccccc3nc12` (centres undefined): 74% (active); for `CC(C)CCNC(=O)c1c(N)n(Cc2ccc3c(c2)OCO3)c2nc3ccccc3nc12`: 18.5%.
As to `CCCNC(=O)c1c(N)n(CC2CCCO2)c2nc3ccccc3nc12` (centres undefined), the inhibition was -23.2%.
The same measure for `CN1CCC2(CC1)C(C#N)=C(N)NC(S)=C2C#N`: 38.8%; for `COc1ccc(Cc2nccc3cc(OC)c(OC)cc23)cc1OC`: 37.6%; for `Nc1c(C(=O)NCCCc2ccccc2)c2nc3ccccc3nc2n1Cc1cccs1`: -10.2%.
Under `COc1ccc(OC)c(N2C(=O)NC(=O)/C(=C/c3ccc([N+](=O)[O-])s3)C2=O)c1` stands 86.3% (active); under `COCCCn1c(N)c(C(=O)NCCC(C)C)c2nc3ccccc3nc21`, -40.9%; under `COCCCn1c(N)c(C(=O)NCc2ccco2)c2nc3ccccc3nc21`, -8.5%.
Under `CC(C)CCNC(=O)c1c(N)n(CC2CCCO2)c2nc3ccccc3nc12` (centres undefined) stands -37.9%; under `CN1CCc2nc3sc(C#N)c(N)c3c(-c3cccs3)c2C1`, 29.8%; under `CN1C[C@H](CO)C=C2c3cccc4[nH]cc(c34)C[C@H]21`, 10.8%.
Consider `Cc1c(CC(=O)N2C[C@H]3C[C@@H](C2)c2cccc(=O)n2C3)c(=O)oc2c(C)c(O)ccc12`, for which the inhibition was 54.2% (active).
The same measure for `CCOC(=O)c1c(NC(=O)c2c(N)n(CCCOC)c3nc4ccccc4nc23)sc2c1CCCC2`: 41.9%; for `Cn1c(O)c(/C=C2\N=c3ccccc3=C2CCNC(=S)NC2CC2)c(=O)n(C)c1=O`: 58.6% (active).
The same measure for `CCCCCn1c(N)c(C(=O)NCc2cccs2)c2nc3ccccc3nc21`: 9.5%.
The same measure for `CC(C)OCCCNC(=O)c1c(N)n(CC2CCCO2)c2nc3ccccc3nc12` (centres undefined): -76.6%; for `CCCCn1c(NC(=O)c2ccco2)c(C(=O)OCC)c2nc3ccccc3nc21`: 62.6% (active).
Regarding `COCCCn1c(N)c(C(=O)Nc2ccccc2)c2nc3ccccc3nc21`, the inhibition is -4.1%.
Under `O=C(O)CCn1cc(C=C2C(=O)NC(=O)NC2=O)c(-c2ccc(Br)cc2)n1` stands 1%; under `CCC(C)NC(=O)c1c(N)n(CC2CCCO2)c2nc3ccccc3nc12` (centres undefined), 101% (active).
Under `CC(C)CCn1c(N)c(C(=O)NCc2cccs2)c2nc3ccccc3nc21` stands 4.2%; under `Cc1ccsc1C(=O)C1CCCN(Cc2ccc(-n3cccn3)cc2)C1` (centres undefined), -14.4%; under `CC(C)[C@H]1C(=O)N2CCC[C@H]2[C@]2(O)O[C@](NC(=O)[C@@H]3C=C4c5cccc6[nH]cc(c56)C[C@H]4N(C)C3)(C(C)C)C(=O)N12`, 54.8% (active).
The same measure for `COCCCn1c(N)c(C(=O)OCCOC)c2nc3ccccc3nc21`: 10.5%; for `COCCNC(=O)c1c(NC(=O)c2ccco2)n(Cc2ccccc2)c2nc3ccccc3nc12`: -28.4%; for `CC(=O)c1ccc2c(c1)C1C(Cl)C(Sc3ccccc3[N+](=O)[O-])CC1C(c1ccccc1[N+](=O)[O-])N2` (centres undefined): 38.6%.
With `CC(=O)c1ccc2c(c1)C1C(Cl)C(Sc3ccccc3[N+](=O)[O-])CC1C(C(=O)O)N2` (centres undefined), the inhibition is 102% (active).
Under `COCCNC(=O)c1c(N)n(CCC(C)C)c2nc3ccccc3nc12` stands -54.5%; under `CN1CCN(c2ccc3nccnc3c2)CC1`, 6.7%.
The same measure for `CCCCn1c(NS(=O)(=O)c2ccc(C)cc2)c(C(=O)OCC)c2nc3ccccc3nc21`: 28.2%.
The same measure for `c1ccc2c(NC3=NCCS3)cccc2c1`: 19.6%.
Consider `CC(C)CNC(=O)c1c(N)n(Cc2ccc3c(c2)OCO3)c2nc3ccccc3nc12`, for which the inhibition is -19.8%.
Consider `CCCCn1c(N)c(C(=O)NCc2cccs2)c2nc3ccccc3nc21`, for which the inhibition was 51.4% (active).
